Assay outcomes as filed in PubChem.
Hits are enriched below; roughly 7.3% of the tested compounds scored in any of these assays.
Rab9 prom act: Rab9 promoter activation | Huh7 Rab9 promoter-luciferase reporter, luminescence, 24 h | Potency, µM (titrated, usually from 9.22 µM), without a hit: top-dose activation, negative = inhibition, usual class: activators | actives 2.8% (n = 320,000); further: % of control where 0% means no effect; nearly all actives have a fitted effect of over 60% in size
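Using Huh7 cells stably transfected with Rab9 promoter–luciferase, compounds were incubated 24 h at 37 °C, 5% CO2; luciferase luminescence was read 10 min after reagent addition.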
NPC1 promoter act: activators of NPC1 promoter. AID 485313. Huh7 NPC1 promoter luciferase reporter, 24 h. Potency, µM (top dose mostly 9.22 µM), inactives show top-dose activation, most hits filed as activators. actives 2.4% (n = 320,000); further: % of control where 0% means no effect; nearly all actives have a fitted effect of over 60% in size
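Huh7 reporter cells (NPC1 promoter driving luciferase) are dosed with compound for 24 h at 37 °C, 5% CO2; luciferase detection reagent is then added and luminescence measured after 10 min at ambient temperature.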
FLuc counter: firefly luciferase modulation, counter-screen for miR-21 project | P08659 | purified FLuc, Km substrates, luminescence inhibition | Potency, µM (doses to about 57.5 µM), inactives show at the top dose activity change, negative = inhibition, actives largely listed as inhibitors | actives 6.9% (n = 360,000);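 further: plate controls were vehicle for no effect and reference inhibitor for full effect; nearly all actives have a fitted effect of over 55% in size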
Target sequence (P08659 whole entry, looked up): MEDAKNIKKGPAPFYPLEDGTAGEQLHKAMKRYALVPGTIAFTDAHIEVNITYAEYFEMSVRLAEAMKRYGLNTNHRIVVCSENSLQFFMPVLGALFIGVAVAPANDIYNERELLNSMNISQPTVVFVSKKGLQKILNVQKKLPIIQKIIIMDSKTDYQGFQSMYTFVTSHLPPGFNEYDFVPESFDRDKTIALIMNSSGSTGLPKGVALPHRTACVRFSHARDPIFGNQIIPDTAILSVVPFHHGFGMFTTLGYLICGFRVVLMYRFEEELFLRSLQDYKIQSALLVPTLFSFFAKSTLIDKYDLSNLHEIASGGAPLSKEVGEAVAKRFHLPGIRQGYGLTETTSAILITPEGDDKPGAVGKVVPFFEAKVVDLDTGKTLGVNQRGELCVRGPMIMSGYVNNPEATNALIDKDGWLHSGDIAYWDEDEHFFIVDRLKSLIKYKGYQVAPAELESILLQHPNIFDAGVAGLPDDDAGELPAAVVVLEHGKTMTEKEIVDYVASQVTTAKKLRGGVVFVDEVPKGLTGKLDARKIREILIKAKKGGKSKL
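Purified P. pyralis luciferase, 10 nM final, with Km-level 10 uM D-luciferin and 10 uM ATP in 50 mM Tris acetate pH 7.5, 10 mM Mg acetate, 0.01% Tween-20, 0.05% BSA; 6-point qHTS titration about 60 µM downward; luminescence read.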
SMN2 splice enh: enhancers of SMN2 splice variant expression | HEK293 SMN2-luciferase splicing reporter, luminescence, 30-36 h | actives 2.8% (n = 210,000) | Potency, µM (doses to about 46.1 µM), for the others: at the highest dose activity change, positive = activation, hits mostly activators; further: % of control where 0% means no effect; nearly all actives have a fitted effect of over 55% in size
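HEK293 cells carry an SMN2 minigene-luciferase reporter in which exon 7 inclusion puts luciferase in frame. Cells were seeded at 2000 cells/well, attached for 10-12 hours, then exposed to compounds for 30-36 hours at 37C before ONE-Glo luminescence.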
ELG1 genotoxic: genotoxicity induction in ELG1-luciferase HEK293T cells; HEK293T ELG1-luciferase reporter, luminescence, 16 h; actives 1.3% (n = 330,000); Potency, µM (highest dose often 46 µM), inactives show at the top dose activity change, positive = activation, usual class: activators; further: % of control where 0% means no effect; nearly all actives have a fitted effect of over 60% in size
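ELG1-luciferase HEK293T cells, 2,000/well; compound pinned in; 16 hr, 37 °C, 5% CO2; ONE-Glo, 30 min RT; luminescence on CCD imager.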
KinaseGlo FLuc: blocks Kinase-Glo luciferase, a counter-screen artifact. Kinase-Glo luciferase, ATP luminescence, 8 min. actives 0.28% (n = 200,000). Potency, µM (titrated, usually from 38.3 µM), inactives show at the highest dose activity change, negative = inhibition, actives largely listed as inhibitors; further: on the % scale 0 is the no-effect control and ±100 the full control effect; nearly all actives have a fitted effect of over 60% in size
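Compounds were added to a substrate mix at pH 7.2 (50 mM imidazole, 10 uM ATP, within the enzyme's linear range), followed by Kinase-Glo detection reagent; luminescence was measured after 8 minutes at ambient temperature.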
* marks the source's active call; other numbers are inactive results; u = inconclusive; x = no result shown; [ ] = dose if it differs, or a comment. The call rests on the fitted dose curve; in most records, active means well fitted curve in the direction sought with a large enough effect; inconclusive means small, poorly fitted or top-dose-only effect, or another doubt; inactive means no such curve, though single readings can be large; an effect the other way counts as inactive or inconclusive. Potency means the concentration at half of the fitted maximal effect.

SMILES | Rab9 prom act | NPC1 promoter act | FLuc counter | SMN2 splice enh | ELG1 genotoxic | KinaseGlo FLuc
NC(=O)c1ccc(CSc2nc3ccccc3s2)cc1 | 2.82µM* | u | u | x | u | x
Cc1c(/C=C/C(=O)c2ccc(Cl)s2)cnn1C | u | u | 1.51µM* | 8.8% | u | -1.7%
O=C(NOCc1ccccc1)c1ccc(Cl)cc1 | 0.501µM* | 0.708µM* | 1.2µM* | x | u | x
Cc1ccc(NC(=O)Cc2c(C(=O)O)n(C)c3ccccc23)cc1F | 2.3% | -0.8% | u | x | 0.8% | x
Cc1ccc(-n2cc(C(=O)c3ccc(F)cc3)nn2)cc1Cl | 0.501µM* | 0.501µM* | 0.239µM* | 7.08µM* | u | -4.8%
O=C(c1ccc2c(c1)N(Cc1ccc(F)cc1)C(=O)c1ccccc1S2=O)N1CCC(Cc2ccccc2)CC1 (stereo not given) | x | x | -1.2% | -50.8% | x | x
CCc1noc(C)c1C(=O)Nc1nc2ccc(F)cc2s1 | u | u | 16.9µM* | x | 9.4% | x
Cc1cc(C)cc(NC(=S)NCc2cccn2C)c1 | -3.7% | 18.0% | 2.7% | 0.5% | -4.0% | -2.2%
Cc1ccccc1C(=O)Nc1ccccc1C(=O)N/N=C\c1ccco1 | -5.2% | 0.5% | u | -3.5% | -0.7% | -15.5%
CN(c1ccc(C(=O)Nc2ccc3c(c2)OCO3)cc1)S(C)(=O)=O | 3.98µM* | 2.82µM* | 12µM* | x | 14.6% | x
C(=N\Nc1ncnc2ccccc12)/c1ccccc1 | 2.82µM* | 29.3% | 3.01µM* | 15.8µM* | u | -7.5%
c1ccc(Nc2nc(N3CCCCC3)nc(N3CCCCC3)n2)cc1 | -4.9% | -0.2% | 5.7% | -18.6% | -4.1% | 1.1%
Cc1ccc(CSc2nnc(SCC(=O)N/N=C/C=C/c3ccccc3[N+](=O)[O-])s2)cc1 | -4.5% | -3.6% | 1.35µM* | -44.7% | 16.3% | -4.1%
O=C(Nc1cccc(Cl)c1)c1ccccc1 | u | u | 13.5µM* | x | 16.4µM* | x
C/C(=N\NC(=O)COc1ccc(C(C)(C)C)cc1)c1cc2ccccc2o1 | 3.55µM* | 2.82µM* | 0.301µM* | 17.8µM* | 17.0% | -1.9%
O=C(NCc1cccc(Cl)c1)C1CCN(c2nn3cc(-c4ccc(F)cc4)nc3s2)CC1 | x | x | -1.5% | x | x | x
Cc1ccc(NC(=O)CSc2nccn2-c2ccccc2)cc1 | x | x | -12.3% | x | x | x
Cc1cc(N2CCCCC2)nc2ccccc12 | -1.4% | -2.3% | u | 0.1% | 1.5% | 1.1%
CC(=O)Nc1ccc(C(=O)NNC(=O)c2ccc(Cl)cc2)cc1 | -3.6% | -1.3% | -2.8% | x | -1.9% | x
Cc1noc(C)c1C(=O)Nc1nc2ccc(F)cc2s1 | 3.16µM* | 1.58µM* | 4.26µM* | x | u | x
Cc1cc(C)c2c(c1)N[C@H](c1cccs1)[C@@H]1CCO[C@H]21 | 0.1% | -3.9% | 2.0% | x | 0.5% | x
Cc1ccccc1C(=O)Nc1ccc(Br)c(C)n1 | u | u | 23.9µM* | 79.8% | 11.6µM* | -26.3%
COc1ccc(C2NN=C(c3ccc(C)cc3)S2)cc1 (stereo not given) | 0.631µM* | 91.7% | 1.2µM* | x | u | x
O=c1ccc2cc3ccoc3cc2o1 | 2.6% | -0.1% | -0.6% | x | 5.8% | 0.7%
CN1N=C(C(=O)N2CCc3c([nH]c4ccccc34)C2c2ccccc2Cl)CCC1=O (stereo not given) | 5.01µM* | 14.5% | 15.1µM* | x | u | 0.9%
SMILES | Rab9 prom act | NPC1 promoter act | FLuc counter | SMN2 splice enh | ELG1 genotoxic | KinaseGlo FLuc
Cc1cccnc1NC(=O)c1sc2ccccc2c1Cl | 2.51µM* | 1.41µM* | 2.69µM* | x | 3.66µM* | x
CC(=O)N1CCc2cc(S(=O)(=O)NC(Cc3ccccc3)C(=O)Nc3ccc(C)cc3C)ccc21 (stereo not given) | x | x | -11.2% | -14.3% | x | x
CC(C)(C)c1ccc(/C=C/C(=O)c2ccc(NC3=NCCCS3)cc2)cc1 | -3.4% | 1.1% | 15.1µM* | -106.7% | -10.8% | 4.2%
COc1cc(-c2nc(Cn3nnc(C(=O)Nc4ccccc4C)c3C)c(C)o2)cc(OC)c1OC | x | x | 5.5% | 9.9% | x | x
N/C(=N\OC(=O)c1cccc([N+](=O)[O-])c1)c1ccccn1 | 3.55µM* | u | 5.36µM* | 14.1µM* | -16.3% | 12.6µM*
Cc1ccc(C(=O)N2CCN(c3ccc(NC(=O)c4cc(C)cc(C)c4)cc3)CC2)cc1 | -7.2% | -3.4% | 3.4% | x | 0.4% | x
O=C1C(=Cc2ccc(Br)o2)C(=O)c2ccccc21 | 21.7% | 9.1% | 13.5µM* | 9.2% | 7.1% | -6.5%
COc1ccc(-n2ccnc(NCc3ccc(C)cc3)c2=O)cc1OC | x | x | 3.3% | x | x | x
Cc1occc1C(=O)Nc1sccc1C(N)=O | 15.1% | 15.4% | u | x | 2.5% | x
O=C(Nn1cnnc1)c1csc2ccccc12 | -0.1% | 1.4% | 1.4% | u | -0.1% | 2.9%
O=C(Nc1ccc(NC(=O)c2ccccc2Cl)cc1)c1cccnc1 | 1.6% | 3.3% | -10.8% | x | 4.7% | x
CC(C)C(=O)Nc1cccc(-c2cn3ccccc3n2)c1 | 16.7% | 12.1% | 10.7µM* | -4.8%[1.84 µM] | 8.2% | -2.0%
COc1ccc(C(=S)NC2CCCCC2)cc1 | u | 8.5% | 12µM* | x | 10.3% | x
CCn1c(=O)sc2cc(NS(=O)(=O)c3ccc(F)c(C)c3)ccc21 | x | x | -14.6% | -40.8% | x | x
COc1ccc(C2/C=C\[C@H](O[Si](C)(C)C(C)(C)C)[C@H](C(C)C)CC(=O)N2Cc2ccccc2)cc1 (stereo not given in full) | x | x | x | x | x | -0.6%[39.9 µM]
CCOC(=O)c1c(S(=O)(=O)N2CCCC(C(=O)Nc3ccc(C)cc3C)C2)c(C)n(CC)c1C (stereo not given) | x | x | 3.4% | x | x | x
CCc1ccc(NC(=O)CN2C(=O)C(c3ccc(Cl)cc3)=NC23CCCCC3)cc1 | x | x | -11.7% | -28.6% | x | x
Cc1ccc(C(=O)OCC(=O)c2ccc(Cl)s2)s1 | 21.2% | 1.1% | 2.69µM* | x | u | -2.4%
CC(=O)OCC(=O)[C@@]1(O)CC[C@@H]2[C@H]3CCC4=CC(=O)CC[C@]4(C)[C@]3(F)[C@@H](O)C[C@@]21C | x | x | x | 1.2%[20.6 µM] | x | 2.8%[17.1 µM]
O=C(CSCc1c(Cl)cccc1Cl)Nc1ccc2c(c1)OCCO2 | 8.1% | 13.0% | 16.9µM* | 18.4% | 11.8% | 1.0%
COc1ccc(/C=C/C(=O)Nc2cccc(C(C)=O)c2)cc1 | u | u | 0.953µM* | 11.2µM* | 8.2% | -3.0%
O=C(O)c1ccc(Nc2nc3c(s2)CCCC3)cc1 | 0.0398µM* | -27.8% | 0.301µM* | 0.631µM* | u | -4.1%
N#C/C(=C(/O)COC(=O)Cc1c[nH]c2ccccc12)c1nc2ccccc2[nH]1 | -7.0% | -1.5% | 15.1µM* | -10.6% | 0.3% | -3.4%
CN(C)/C=C/C(=O)c1ccccc1 | -1.5% | -0.4% | -4.1% | x | 0.3% | x
